# PubChem BioAssay AID651692 (Broad Institute, 2012)
# Measured potencies and affinities stand elsewhere. Calls of active or inactive are those of the source.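 How the source made its calls: active means fitted half-maximal concentration for loss of cell signal no higher than twice the top valid tested concentration; inconclusive means flat curve at 30 to 70% inhibition, or poor fit; inactive means flat within 30%, signal rise, or potency above limit.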
# Experiment: cytotoxicity toward MDA-MB-231 breast cancer cells – cell-based, CellTiter-Glo luminescence, cherry-pick, cytotoxicity control for RAD54 inhibitor project, dose response (AID 651692);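 further: more negative values mean stronger loss of viable cell signal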
# Settings: MDA-MB-231 viability, 24 h; series mostly up to 26 µM
row,Compound,outcome
1,CCOC(=O)c1c(C)n(C)c2ccc(OCC(O)CN3CCC(C)CC3)cc12 (stereo not drawn),inactive
2,COCCCNCCC(CCC(C)C)c1ccc2c(c1)OCO2 (stereo not drawn),inactive
3,CCn1cc(C(=O)NCCN(C)C)c(=O)c2cc(F)c(N3CCN(C)CC3)cc21,inactive
4,Cn1c(NCCN2CCCC2)nc2cc(-c3ccsc3)sc2c1=O,inactive
5,Cc1cc(-c2cc(NC=O)c3ncc(-c4cccc(C(=O)NCCN(C)C)c4)n3c2)cc(C)c1O,inactive
6,Nc1ccc(-c2nc3c(ccc4ccccc43)[nH]2)cc1,inactive
7,Cc1ccc2nc3c(c(Nc4ccc5c(c4)OCCO5)c2c1)CCC3,inactive
8,CCCCN(C)CCNC(=S)Nc1ccc2nc(N3CCN(CC)CC3)cc(C)c2c1,inactive
9,N=c1c(C(=O)NCCN2CCOCC2)cc2c(=O)n3ccccc3nc2n1CCCN1CCOCC1,inactive
10,Cc1cc(NCCCN(C)C)n2c(nc3ccccc32)c1C#N,inactive
11,CN1CCN(c2nc(-c3ccccn3)nc3ccccc23)CC1,inactive
12,CC1CCCN(CCCNC(=O)c2cc3c(Cl)nc4ccccc4c3s2)C1 (stereo not drawn),inactive
13,Oc1ccc(CCNc2c3ccccc3nc3ccccc23)cc1O,inactive
14,CCN(CC)CCNC(=S)Nc1ccc2nc(N3CCN(C)CC3)cc(C)c2c1,inactive
15,CN1CCC[C@H]1CCNc1ccc2c(=O)c3ccccc3n(C)c2c1,inactive
16,COc1ccc(Nc2c3c(nc4ccc(C)cc24)CCC3)cc1,inactive
17,CCOC(=O)c1cnc2c(Cl)cccc2c1NCCCN1CCOCC1,inactive
18,CCCCN(C)CCNC(=O)c1cc2cc3ccc(OC)cc3nc2o1,inactive
